{
  "source": "the supplement of paper PMC10503962",
  "system": "Trichuris muris adult worms",
  "assay": "mean motility score (Paragon pixel variance) of adult worms (arbitrary units); higher = more motile worms, i.e. less anthelmintic effect; extreme values may be limits of the assay",
  "settings": "100 µM; 24 h",
  "outline": "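Single adult Trichuris muris worms, recovered from infected NOD SCID mice, were exposed to drug at 100 μM (1% v/v DMSO) in 100 μL RPMI-1640 with antibiotics in 96-well plates for 24 h at 37°C and 5% CO2. The plates were then filmed on an automated phenotyping platform. The motility score was calculated through Paragon pixel-variance analysis and averaged across replicate wells, with three worms in three wells per drug on three separate occasions.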",
  "data": [
    {"smiles": "CCCCCNC(=N)N/N=C/c1c[nH]c2ccc(OC)cc12.O=C(O)/C=C\\C(=O)O", "note": "[tegaserod maleate]", "values": [
      {"measurement": "mean motility score", "value": 0}
    ]},
    {"smiles": "CSCC[C@H](N)C(=O)O", "note": "[methionine]", "values": [
      {"measurement": "mean motility score", "value": 3180}
    ]},
    {"smiles": "C[C@H]1O[C@@H](O[C@H]2[C@@H](O)C[C@H](O[C@H]3[C@@H](O)C[C@H](O[C@H]4CC[C@@]5(C)[C@H](CC[C@@H]6[C@@H]5CC[C@]5(C)[C@@H](C7=CC(=O)OC7)CC[C@]65O)C4)O[C@@H]3C)O[C@@H]2C)C[C@H](O)[C@@H]1O", "note": "[digitoxin]", "values": [
      {"measurement": "mean motility score", "value": 3060}
    ]},
    {"smiles": "Cc1ncc([N+](=O)[O-])n1CC(C)O", "note": "(stereo not drawn) [secnidazole]", "values": [
      {"measurement": "mean motility score", "value": 2540}
    ]},
    {"smiles": "CNC[C@H](O)c1cccc(O)c1", "note": "[phenylephrine]", "values": [
      {"measurement": "mean motility score", "value": 3950}
    ]},
    {"smiles": "CCOC(=O)[C@H](CCc1ccccc1)N[C@H]1CCc2ccccc2N(CC(=O)O)C1=O.Cl", "note": "[benazepril hydrochloride]", "values": [
      {"measurement": "mean motility score", "value": 2030}
    ]},
    {"smiles": "C[C@H](O)C(=O)Nc1c(I)c(C(=O)NC(CO)CO)c(I)c(C(=O)NC(CO)CO)c1I", "note": "[iopamidol]", "values": [
      {"measurement": "mean motility score", "value": 2190}
    ]},
    {"smiles": "CCN(Cc1ccncc1)C(=O)C(CO)c1ccccc1", "note": "(stereo not drawn) [tropicamide]", "values": [
      {"measurement": "mean motility score", "value": 2030}
    ]},
    {"smiles": "Cc1c(-c2ccccc2)oc2c(C(=O)OCCN3CCCCC3)cccc2c1=O", "note": "[flavoxate]", "values": [
      {"measurement": "mean motility score", "value": 4070}
    ]},
    {"smiles": "CN(C)C(=N)N=C(N)N.Cl", "note": "[metformin hydrochloride]", "values": [
      {"measurement": "mean motility score", "value": 4240}
    ]},
    {"smiles": "CC[N+](CC)(CCNC(=O)C(=O)NCC[N+](CC)(CC)Cc1ccccc1Cl)Cc1ccccc1Cl", "note": "[ambenonium]", "values": [
      {"measurement": "mean motility score", "value": 3180}
    ]},
    {"smiles": "CCOC(=O)N1CCC(=C2c3ccc(Cl)cc3CCc3cccnc32)CC1.Cl", "note": "[loratadine hydrochloride]", "values": [
      {"measurement": "mean motility score", "value": 0}
    ]},
    {"smiles": "CCCc1nc(C)c2c(=O)nc(-c3cc(S(=O)(=O)N4CCN(CC)CC4)ccc3OCC)[nH]n12", "note": "[vardenafil]", "values": [
      {"measurement": "mean motility score", "value": 2160}
    ]},
    {"smiles": "CN1CCC(=C2c3ccccc3CC(=O)c3sccc32)CC1", "note": "[ketotifen]", "values": [
      {"measurement": "mean motility score", "value": 2220}
    ]},
    {"smiles": "COc1cc2nccc(Oc3ccc(NC(=O)C4(C(=O)Nc5ccc(F)cc5)CC4)cc3)c2cc1OC", "note": "[cabozantinib]", "values": [
      {"measurement": "mean motility score", "value": 3950}
    ]},
    {"smiles": "CCOC(=O)c1ncn2c1CN(C)C(=O)c1cc(F)ccc1-2", "note": "[flumazenil]", "values": [
      {"measurement": "mean motility score", "value": 3230}
    ]},
    {"smiles": "Clc1cc(Cl)c(OCC#CI)cc1Cl", "note": "[haloprogin]", "values": [
      {"measurement": "mean motility score", "value": 2180}
    ]},
    {"smiles": "N[C@@H](CCC(=O)O)C(=O)O", "note": "[L-glutamate]", "values": [
      {"measurement": "mean motility score", "value": 3930}
    ]},
    {"smiles": "Nc1ccc(C(=O)O)c(O)c1", "note": "[aminosalicylic acid]", "values": [
      {"measurement": "mean motility score", "value": 4450}
    ]},
    {"smiles": "CC(C)(C)NC(=O)[C@H]1CC[C@H]2[C@@H]3CC[C@H]4NC(=O)C=C[C@]4(C)[C@H]3CC[C@]12C", "note": "[finasteride]", "values": [
      {"measurement": "mean motility score", "value": 2080}
    ]},
    {"smiles": "Cc1c(O)cccc1C(=O)N[C@@H](CSc1ccccc1)[C@H](O)CN1C[C@H]2CCCC[C@H]2C[C@H]1C(=O)NC(C)(C)C", "note": "[nelfinavir]", "values": [
      {"measurement": "mean motility score", "value": 1430}
    ]},
    {"smiles": "CN/C(=C\\[N+](=O)[O-])NCCSCc1csc(CN(C)C)n1", "note": "[nizatidine]", "values": [
      {"measurement": "mean motility score", "value": 3800}
    ]},
    {"smiles": "Clc1ccc(COC(Cn2ccnc2)c2ccc(Cl)cc2Cl)c(Cl)c1", "note": "(stereo not drawn) [miconazole]", "values": [
      {"measurement": "mean motility score", "value": 122}
    ]},
    {"smiles": "COc1cccc2c1C(=O)c1c(O)c3c(c(O)c1C2=O)C[C@@](O)(C(=O)CO)C[C@@H]3O[C@H]1C[C@H](N)[C@H](O)[C@H](C)O1", "note": "[doxorubicin]", "values": [
      {"measurement": "mean motility score", "value": 2090}
    ]},
    {"smiles": "CC/C(=C(/CC)c1ccc(O)cc1)c1ccc(O)cc1", "note": "[diethylstilbestrol]", "values": [
      {"measurement": "mean motility score", "value": 0}
    ]},
    {"smiles": "CC(C)(C)NCC(O)c1ccc(O)c(CO)c1.O=S(=O)(O)O", "note": "(stereo not drawn) [albuterol sulfate]", "values": [
      {"measurement": "mean motility score", "value": 1690}
    ]},
    {"smiles": "C[C@@H](c1ncncc1F)[C@](O)(Cn1cncn1)c1ccc(F)cc1F", "note": "[voriconazole]", "values": [
      {"measurement": "mean motility score", "value": 4350}
    ]},
    {"smiles": "CNCCC=C1c2ccccc2CCc2ccccc21", "note": "[nortriptyline]", "values": [
      {"measurement": "mean motility score", "value": 911}
    ]},
    {"smiles": "CCn1cc(C(=O)O)c(=O)c2cc(F)c(N3CCNC(C)C3)c(F)c21", "note": "(stereo not drawn) [lomefloxacin]", "values": [
      {"measurement": "mean motility score", "value": 3840}
    ]},
    {"smiles": "CC/C(=C(\\c1ccccc1)c1ccc(OCCN(C)C)cc1)c1ccccc1", "note": "[tamoxifen]", "values": [
      {"measurement": "mean motility score", "value": 165}
    ]},
    {"smiles": "Cc1ccc(NC(=O)c2ccc(CN3CCN(C)CC3)cc2)cc1Nc1nccc(-c2cccnc2)n1", "note": "[imatinib]", "values": [
      {"measurement": "mean motility score", "value": 3600}
    ]},
    {"smiles": "Br.CCCCCCCCCCCCCCCC[N+](C)(C)CCN(Cc1ccc(OC)cc1)c1ncccn1", "note": "[thonzonium bromide]", "values": [
      {"measurement": "mean motility score", "value": 0}
    ]},
    {"smiles": "Cc1[nH]c(/C=C2\\C(=O)Nc3ccccc32)c(C)c1CCC(=O)O", "note": "[orantinib]", "values": [
      {"measurement": "mean motility score", "value": 3560}
    ]},
    {"smiles": "CC(C)O", "note": "[isopropyl alcohol]", "values": [
      {"measurement": "mean motility score", "value": 2760}
    ]},
    {"smiles": "C[C@@H]1CN(c2c(F)c(N)c3c(=O)c(C(=O)O)cn(C4CC4)c3c2F)C[C@H](C)N1", "note": "[sparfloxacin]", "values": [
      {"measurement": "mean motility score", "value": 3980}
    ]},
    {"smiles": "COc1nc(C)nc(Cl)c1NC1=NCCN1", "note": "[moxonidine]", "values": [
      {"measurement": "mean motility score", "value": 3500}
    ]},
    {"smiles": "CC(=O)Oc1cccc2c1C(=O)c1c(OC(C)=O)cc(C(=O)O)cc1C2=O", "note": "[diacerein]", "values": [
      {"measurement": "mean motility score", "value": 0}
    ]},
    {"smiles": "COc1ccc2[nH]cc(CCNC(C)=O)c2c1", "note": "[melatonin]", "values": [
      {"measurement": "mean motility score", "value": 4410}
    ]}
  ]
}
